D2 ag-1: HTS Assay for Allosteric Agonists of the Human D2 Dopamine Receptor: Primary Screen for Agonists | D(2) dopamine receptor (Homo sapiens), P14416 | 0.53% of 340,000 active | HEK293 T-REx D2 cells, calcium flux agonist mode | activation, % at 2 µM;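 active = activation over 3 SD above normal in the single-dose calcium agonist read, cut at about 30% in these data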; also: 0% is about no effect
Target sequence (P14416 whole entry, looked up): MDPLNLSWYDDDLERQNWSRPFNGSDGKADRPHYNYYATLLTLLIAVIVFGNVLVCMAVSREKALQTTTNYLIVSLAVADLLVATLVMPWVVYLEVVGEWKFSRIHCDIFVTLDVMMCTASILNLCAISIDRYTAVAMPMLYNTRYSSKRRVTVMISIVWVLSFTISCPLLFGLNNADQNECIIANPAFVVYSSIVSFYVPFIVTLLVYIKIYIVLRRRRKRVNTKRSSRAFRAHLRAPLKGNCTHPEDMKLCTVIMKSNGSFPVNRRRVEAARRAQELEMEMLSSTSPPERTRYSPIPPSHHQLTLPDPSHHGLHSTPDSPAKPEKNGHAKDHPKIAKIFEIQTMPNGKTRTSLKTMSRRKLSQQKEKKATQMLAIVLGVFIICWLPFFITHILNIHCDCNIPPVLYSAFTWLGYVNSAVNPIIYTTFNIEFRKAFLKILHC
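Tetracycline-induced HEK293 Trex cells with D2 receptor force-coupled to calcium signaling, plated overnight at 30 C and loaded with no-wash calcium dye. Calcium flux read kinetically for 180 s after compound addition; responses flag agonists.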
D2 antag: HTS Assay for Allosteric Antagonists of the Human D2 Dopamine Receptor: Primary Screen for Antagonists; D(2) dopamine receptor (Homo sapiens), P14416; HEK293 TREx D2 cells, calcium flux, dopamine EC80; inhibition, % at 10 µM; 2% of 340,000 active; AID 485344, 2010; in the data active = inhibition above about 30%; inactive = below that, where a call was filed; also: 0% is about no effect
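Calcium mobilization kinetics were recorded at 1 s intervals in tetracycline-induced HEK293 T-REx D2 cells, first for 180 s after compound addition and then 180 s after EC80 dopamine.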
D2 ag-2: Beta-Arrestin HTS for Positive Allosteric Modulators of the Human D2 Dopamine Receptor: Agonists. D(2) dopamine receptor (Homo sapiens), P14416. DiscoveRx PathHunter D2 beta-arrestin, luminescence, 90 min; 100% = 57 uM dopamine signal. activation, % (test concentration not listed). 0.084% of 360,000 active. AID 624465, 2012; in the data active = activation above about 40%; inconclusive = between about 15% and that limit
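Agonist mode: compounds alone added to overnight-plated D2 PathHunter cells for 90 min at 37 C, with 57 uM final dopamine (EC100) defining full response. Beta-arrestin recruitment detected by chemiluminescent reagent, read after 1 h at ambient temperature.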
D2 PAM-1: Beta-Arrestin HTS for Positive Allosteric Modulators of the Human D2 Dopamine Receptor: Potentiators | 0.23% of 360,000 active | AID 624464, 2012 | potentiation, % (concentration not given with the values) | DiscoveRx D2 beta-arrestin cells, luminescence, 90 min; 100% = 57 uM dopamine signal; in the data active = potentiation above about 50%; inconclusive = mostly about 30% to 49%
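PathHunter beta-arrestin assay in DiscoveRx D2 cells. Compounds were added with an EC20 of dopamine (50 nM final) for 90 min at 37 deg C. Luminescence was read 1 h after detection reagent, with 57 uM dopamine as the EC100 control.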
D2 PAM-2: HTS Assay for Positive Allosteric Modulators of the Human D2 Dopamine Receptor: Primary Screen for Potentiators; AID 485347, 2010; 0.34% of 340,000 active; HEK293 T-REx D2, calcium flux, EC20 dopamine potentiation; potentiation, % at 10 µM;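 active = potentiation over 3 SD above the plate norm, cut at about 30% in these data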; also: 0% is about no effect
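Calcium flux readout, no-wash dye, 1 read/s. Inducible HEK293 Trex D2 line, overnight 30 C. Compound alone 180 s (agonist flags), then EC20 dopamine, another 180 s to score potentiation.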
Numbers without * were called inactive; ? = inconclusive; · = no result given. Only some compounds are listed: those with a hit (about 2.4% of all), similar ones and a draw of the others.

SMILES	D2 ag-1	D2 antag	D2 ag-2	D2 PAM-1	D2 PAM-2
Cc1c(C)c2ccc(OC(C)C(=O)N3C[C@H]4C[C@@H](C3)c3cccc(=O)n3C4)c(C)c2oc1=O (stereo partly drawn)	0.4	15.5	-6.7	-20.1	-4.7
CCOC(=O)c1ccc(NC(=O)CC2C(=O)OCCN2CC)cc1 (stereo not drawn)	-1.0	47.7*	-5.3	-2.5	-4.5
O=S(=O)(c1ccc(Cl)cc1)N1CCN(c2ncccn2)CC1	0.6	-24.5	-10.2	-2.7	4.3
Oc1ccccc1NCC(O)Cn1ccc2ccccc21 (stereo not drawn)	-0.6	-10.6	13.6	57.7*	-2.4
O=C(/C=C/c1ccccc1Cl)Nc1ccccc1	-0.9	-6.7	3.5	-2.8	-13.5
CCCC(=O)Nc1ccc2oc(-c3ccncc3)nc2c1	-0.6	0.9	-0.6	-5.9	34.1*
O=c1c(Cl)nc2cc(Cl)ccc2n1CCNc1ncc(C(F)(F)F)cc1Cl	0.1	0.8	-2.4	18.0	46.6*
NC(=O)C1CCN(C(=O)CN2CCc3ccccc32)CC1	-0.7	45.3*	1.5	0.7	-14.0
O=C(CCl)Nc1cccc(S(=O)(=O)NC2=NCCCCC2)c1	·	·	-1.2	-2.2	·
O=C(O)c1ccc(-c2ccc(/C=N/Nc3ccc([N+](=O)[O-])cc3)o2)cc1	53.8*	8.0	-5.5	-4.7	-3.7
CC1CCN(S(=O)(=O)c2cccc(C(=O)NCC3CCCO3)c2)CC1 (stereo not drawn)	0.0	-8.2	3.7	-5.3	-7.4
CC(CCN1CCOCC1)c1ccccc1 (stereo not drawn)	-0.5	0.7	-1.5	-1.9	0.9
CC(=O)N1CCN(C(=O)c2ccc(Cl)c(S(=O)(=O)N3CCCCCC3)c2)CC1	0.6	31.9*	1.4	-6.1	7.0
Cc1cccc(NC(=O)c2cc(S(=O)(=O)N3CCc4ccccc43)ccc2F)c1C	·	·	·	·	-11.0
COc1ccc(NS(=O)(=O)c2ccc(Oc3ncccn3)cc2)cc1	1.1	-3.0	1.2	0.1	45.9*
Oc1ccc(-c2nc(-c3ccc(O)c(O)c3)cs2)cc1	3.2	-4.6	13.9	50.3*	-5.3
COc1ccc(CN2CCC(CO)(Cc3ccccc3C(F)(F)F)CC2)c(F)c1	-1.3	43.2*	-2.1	-17.6	-12.0
CC(=O)c1ccc(NC(=O)Cn2cc(S(=O)(=O)Cc3cccc(Cl)c3)c3ccccc32)cc1	-0.7	·	·	·	1.6
O=C(NCc1ccc(Cl)cc1)c1cc2ccccc2o1	1.1	·	·	·	·
Cc1ccc(-c2nc(C)c(CCNS(=O)(=O)c3ccc(F)c(C(F)(F)F)c3)s2)cc1	-0.6	·	·	·	·
CCc1ccc(NC(=O)COc2cccc(-n3cnnn3)c2)cc1	0.4	36.9*	-1.7	-8.7	-28.8
CCN(CC)S(=O)(=O)c1ccc(NC(=O)c2ccc(CN3CCOCC3)cc2)cc1	0.8	7.9	0.2	-10.4	30.3*
CC(=O)Nc1sc(/C(C#N)=C\c2cccc(Cl)c2)nc1-c1ccc(C)cc1	61.0*	30.2*	0.4	6.2	-13.8
FC(F)(F)c1nc(-c2ccncc2)ncc1-c1nnnn1-c1ccccc1	-0.3	58.4*	0.1	-6.8	26.0
CCOc1cc(/C=C2\SC(=S)N(Nc3ccccc3)C2=O)ccc1O	8.4	35.1*	-8.8	-26.7	9.0
CSc1cccc(CN2CCN(CCC(C)C)C(CCO)C2)c1 (stereo not drawn)	0.7	58.8*	0.0	-22.6	-15.5
CC(C)(C)c1cc(C(F)(F)F)nc(SCCCNC(=O)c2ccco2)n1	-1.3	35.6*	2.3	-6.9	13.2
CC(C)OCCCn1c(=S)[nH]c2cc3c(cc2c1=O)OCO3	-0.6	49.5*	1.2	16.3	1.6
C=CCc1cc(Cl)ccc1OCCOCCNCCOC	0.8	4.0	-3.4	-15.7	-20.1
CCS(=O)(=O)N1CCN(Cc2c[nH]c3ccccc23)CC1	2.7	-35.1	0.7	-2.0	-18.7
